Experimental data published in PubChem BioAssay.
The source made the active and inactive calls.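 The calls were made as follows, unless noted: active = inhibition above 20% together with a positive visual image hit; inconclusive = visual image hit but inhibition not above 20%; inactive = no visual image hit.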

Key:
[1] = inhibitors of TNFa-induced NFkB p65 translocation, primary screen, imaging, HUVEC, MLSMR starter and 10KST1 sets (AID 438); settings: HUVEC TNFa-induced p65 nuclear translocation; cell count: measured here: nuclei count (cytotoxicity indicator), at 2.08 µM; inhibition: at 2 µM, stronger effect = higher value, 0% TNFa-plus-vehicle, 100% no-TNFa wells;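 also: compound added about 3h40 before a 20 min TNFalpha stimulation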;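 as to inhibition: signal is the nuclear over cytoplasmic p65 intensity ratio per well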
[2] = inhibitors of mutant huntingtin aggregation, primary screen, imaging, exon1htt(103Q)mCFP cells, high-content imaging (AID 483;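 active = visual image review flags a hit and inhibition of aggregation exceeds 20%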;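 also: compound exposure lasted 3 days before fixation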;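 as to nuclei count: percent of the per-plate median nuclei count of sample wells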); settings: exon1htt(103Q)mCFP cell line, aggregate imaging, at 2 µM; inhibition of aggregation: stronger effect = higher value; nuclei count: measured here: cell count, toxicity
[3] = inhibitors of E-selectin induction by TNFa, primary screen, imaging, HUVEC, immunofluorescence, MLSMR starter and 10KST1 sets (AID 487;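 active = visually confirmed hit in the image check and inhibition above 20%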;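 as to inhibition: signal is fraction of cell area covered by stained E-selectin grains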;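 as to nuclei count: 100% = median nuclei count of all wells on the same plate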); settings: HUVEC TNFalpha-induced E-selectin immunofluorescence imaging, at 2 µM; inhibition: stronger effect = higher value; nuclei count: measured here: cell number, toxicity
[4] = biological target: Voltage-gated potassium channel subunit beta-2 (Rattus norvegicus) (UniProt P62483); test: KvBeta enzyme negative modulators, primary screen, biochemical, NADPH fluorescence (AID 622;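 active = fluorescence slope higher than the sample average by over 3 SD, cut at about -0.22 in these data, passing the limit was not always enough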;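 also: slope of raw intensity against log time taken from 70 to 1610 s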); settings: recombinant KvBeta, 4-cyanobenzaldehyde reduction, at 10 µM, stronger effect = higher value
Chain of Voltage-gated potassium channel subunit beta-2 (Rattus norvegicus) (P62483 whole entry, looked up): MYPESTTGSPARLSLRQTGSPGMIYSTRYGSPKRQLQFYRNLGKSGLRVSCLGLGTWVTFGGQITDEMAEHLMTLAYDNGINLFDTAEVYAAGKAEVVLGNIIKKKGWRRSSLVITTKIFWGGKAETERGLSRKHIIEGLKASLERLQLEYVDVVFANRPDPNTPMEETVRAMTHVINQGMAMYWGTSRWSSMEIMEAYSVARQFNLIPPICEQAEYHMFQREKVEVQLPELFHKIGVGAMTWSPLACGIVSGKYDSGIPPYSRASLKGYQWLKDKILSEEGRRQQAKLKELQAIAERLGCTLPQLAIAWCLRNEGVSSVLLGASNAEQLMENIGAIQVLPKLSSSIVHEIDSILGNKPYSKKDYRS

[5] = biological target: Voltage-gated potassium channel subunit beta-2 (Rattus norvegicus) (UniProt P62483); test: KvBeta positive modulators, primary screen, biochemical, NADPH fluorescence (AID 623;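 active = NADPH fluorescence slope more negative than the mean of all samples by about 3 SD, 99.7% confidence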;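 also: fluorescence intensity change per second fitted from 20 to 320 s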); settings: Recombinant KvBeta, NADPH fluorescence decrease slope, 10 min; at 10 µM; stronger effect = lower value
[6] = biological target: Alpha-2C adrenergic receptor (Homo sapiens) (UniProt P18825); test: modulators of alpha2C/GIRK thallium flux, primary screen, cell-based, HEK293 alpha2C/GIRK1/2 (AID 624;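 active = fluorescence slope after compound addition differing from the mean of all screened samples at 99.7% confidence, in either direction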;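 also: slope of fluorescence ratio to pre-addition baseline per second over 15 to 24 s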); settings: thallium flux BTC fluorescence, at 10 µM, actives lie on both sides
Chain of Alpha-2C adrenergic receptor (Homo sapiens) (P18825 whole entry, looked up): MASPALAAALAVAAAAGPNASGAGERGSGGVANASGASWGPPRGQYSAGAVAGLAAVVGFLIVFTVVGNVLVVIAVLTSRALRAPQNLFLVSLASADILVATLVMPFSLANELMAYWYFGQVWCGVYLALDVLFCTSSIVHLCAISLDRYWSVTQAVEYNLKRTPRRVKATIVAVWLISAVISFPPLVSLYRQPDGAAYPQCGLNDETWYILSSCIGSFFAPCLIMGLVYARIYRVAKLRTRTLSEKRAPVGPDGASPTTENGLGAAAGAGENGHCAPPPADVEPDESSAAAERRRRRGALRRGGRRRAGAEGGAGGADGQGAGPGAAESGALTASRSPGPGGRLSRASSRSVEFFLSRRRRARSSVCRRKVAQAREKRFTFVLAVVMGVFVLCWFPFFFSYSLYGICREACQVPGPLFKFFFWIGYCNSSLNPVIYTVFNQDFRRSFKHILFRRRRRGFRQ

[7] = inhibitors of Sendai virus-induced IRF3 signaling, primary screen, TLR/RLR signaling modifier project, cell-based, Sendai virus stimulus, luciferase, 10K MLSCN set (AID 602276;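 active = inhibition at or above 50% at 10 µM; inactive = inhibition below 50%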;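 also: firefly luciferase from ISG56 promoter only with Renilla not read in this screen; 0% = Sendai virus plus DMSO and 100% = medium plus DMSO without virus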); settings: HEK293 RL24 IRF3 luciferase reporter, at 10 µM, stronger effect = higher value
[8] = inhibitors of poly I:C-induced TLR3 signaling, primary screen, cell-based, poly I:C stimulus, luciferase, 10K MLSCN set (AID 602277;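 active = inhibition of the reporter signal at or above 50%; inactive = inhibition below 50%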); settings: HEK293-TLR3 RL24 IRF3 luciferase reporter, at 10 µM, stronger effect = higher value

SMILES	cell count [1]	inhibition [1]	inhibition of aggregation [2]	nuclei count [2]	inhibition [3]	nuclei count [3]	fluorescence slope [4]	NADPH fluorescence slope [5]	slope [6]	inhibition [7]	inhibition [8]
COc1cccc2cc(C(=O)C3=C(O)C(=O)N(CCCN4CCOCC4)C3c3ccncc3)oc12 (stereo not drawn)	463	0.9% (inactive)	-8.5% (inactive)	103%	-14.9% (inactive)	120%	-0.478 (inactive)	-7.1e-05 (inactive)	0.00372 (inactive)	-11.8% (inactive)	10.6% (inactive)
c1ccc(Cc2ccc(OCCn3cncn3)cc2)cc1	755	-5.6% (inactive)	-15.5% (inactive)	102%	-68.7% (inactive)	108%	-0.477 (inactive)	1.2e-05 (inactive)	0.00592 (inactive)	-18.4% (inactive)	-0.13% (inactive)
COc1cc(OC)c(-c2nn3c(C4CCCCC4)nnc3s2)cc1OC	573	7.2% (inactive)	1.8% (inactive)	109%	-115% (inactive)	126%	-0.412 (inactive)	-5.9e-05 (inactive)	0.00604 (inactive)	12.8% (inactive)	16.9% (inactive)
O=C(CN1CCN(Cc2ccccc2F)C1=O)NCc1cccnc1	674	-9.2% (inactive)	18.1% (inactive)	93.5%	-69.2% (inactive)	115%	-0.502 (inactive)	2.9e-05 (inactive)	0.00712 (inactive)	7.76% (inactive)	7.56% (inactive)
COc1nnc(-c2ccc(C)c(S(=O)(=O)NCCO)c2)c2ccccc12	325	-2.7% (inactive)	11.7% (inactive)	75.4%	-17.6% (inactive)	95.3%	-0.424 (inactive)	1e-05 (inactive)	0.0039 (inactive)	1.8% (inactive)	28.9% (inactive)
CCOC(=O)C1CCCN(C(=O)c2cn(C)c(=O)c3cc(OC)c(OC)cc23)C1 (stereo not drawn)	746	-16.1% (inactive)	-3.6% (inactive)	110%	0.3% (inactive)	110%	-0.468 (inactive)	-1e-06 (inactive)	0.00726 (inactive)	6.66% (inactive)	15.1% (inactive)
COCCCn1nnnc1SCC(=O)Nc1nc(C)c(C)s1	435	-5.5% (inactive)	14.2% (inactive)	58.2%	-133% (inactive)	104%	-0.499 (inactive)	-5.5e-05 (inactive)	0.00473 (inactive)	2.9% (inactive)	9.02% (inactive)
CC(C)Cc1nc(S(=O)(=O)c2ccc(Cl)cc2)c(N2CCOCC2)o1	570	-12.7% (inactive)	-12.7% (inactive)	119%	-14.6% (inactive)	105%	-0.612 (inactive)	-4.1e-05 (inactive)	0.00543 (inactive)	13.7% (inactive)	12.7% (inactive)
CCOC(=O)c1sc2nc(SCC(=O)NCc3ccco3)n(Cc3ccccc3)c(=O)c2c1C	395	-1.1% (inactive)	0.8% (inactive)	89.7%	-22% (inactive)	99.6%	-0.449 (inactive)	-2.2e-05 (inactive)	0.00701 (inactive)	5.1% (inactive)	21.4% (inactive)
O=C(c1ccc2nc(N3CCOCC3)sc2c1)N1CCCC1	708	-11.2% (inactive)	6% (inactive)	62.7%	-70.6% (inactive)	116%	-0.564 (inactive)	-2.7e-05 (inactive)	0.00689 (inactive)	3.55% (inactive)	3.65% (inactive)
CCCCc1noc2c1/C(=N\O)CC(c1ccccc1)C2 (stereo not drawn)	365	2% (inactive)	11.5% (inactive)	106%	-65.5% (inactive)	94.1%	-0.446 (inactive)	-5.9e-05 (inactive)	0.0073 (inactive)	-46.5% (inactive)	-152% (inactive)
COc1ccc2nc(CC(C)(C)CC(=O)O)c[n+]([O-])c2c1	377	-1% (inactive)	-0.5% (inactive)	110%	-11.7% (inactive)	94%	-0.587 (inactive)	-1.8e-05 (inactive)	0.0065 (inactive)	10.6% (inactive)	29.8% (inactive)
CCOC(=O)C1=C(C)N(C)C(=O)NC1c1cccc(O)c1 (stereo not drawn)	421	6.4% (inactive)	-6.7% (inactive)	99.3%	-43.5% (inactive)	124%	-0.259 (inactive)	-1.3e-05 (inactive)	0.00604 (inactive)	9.66% (inactive)	17.5% (inactive)
CCOC(=O)CN1CC23C=CC(O2)C(C(=O)Nc2ccc(OC)cc2OC)C3C1=O (stereo not drawn)	563	8% (inactive)	8.7% (inactive)	81.1%	-54% (inactive)	116%	-0.574 (inactive)	-1.5e-05 (inactive)	0.00618 (inactive)	8.81% (inactive)	32% (inactive)
CCOC(=O)N1CCC(NC(=O)c2ccc3c(c2)sc2nc(-c4cccc(OC)c4)cn23)CC1	415	8% (inactive)	8.8% (inactive)	93.6%	-3.7% (inactive)	108%	-0.485 (inactive)	-2.7e-05 (inactive)	0.00825 (inactive)	-22.7% (inactive)	-70.4% (inactive)
CCOC(=O)C1CCN(C(c2cc3cc(C)cc(C)c3[nH]c2=O)c2nnnn2C2CCCCC2)CC1 (stereo not drawn)	444	-8.2% (inactive)	-7.5% (inactive)	77.4%	-75.4% (inactive)	159%	-0.625 (inactive)	-3.6e-06 (inactive)	0.00591 (inactive)	13.6% (inactive)	38.3% (inactive)
CCc1ccc(NC(=O)CSc2nnc(Cc3cccn3C)n2-c2ccc(OC)cc2)cc1	891	7.4% (inactive)	-2.2% (inactive)	111%	-54.1% (inactive)	117%	-0.609 (inactive)	1.4e-05 (inactive)	0.00529 (inactive)	20.1% (inactive)	23.6% (inactive)
CCn1cc(C(=O)NCC2CCCO2)c(=O)c2cc(S(=O)(=O)N(C)C3CCCCC3)ccc21 (stereo not drawn)	528	3.7% (inactive)	-8.9% (inactive)	99.3%	-60.9% (inactive)	97.9%	-0.629 (inactive)	-3.4e-05 (inactive)	0.00653 (inactive)	16.7% (inactive)	33.2% (inactive)
COC(=O)C1CCN(C(=O)NC(C)(C)C)CC1	307	-4.5% (inactive)	14.5% (inactive)	82.1%	-37.4% (inactive)	99.6%	-0.618 (inactive)	-4.3e-05 (inactive)	0.00637 (inactive)	5.02% (inactive)	14.9% (inactive)
CCOC(=O)N1CCN(C(=O)CN(c2ccc(C)cc2)S(=O)(=O)c2c(C)noc2C)CC1	565	-28.3% (inactive)	-13% (inactive)	103%	-36.7% (inactive)	108%	-0.617 (inactive)	1.1e-05 (inactive)	0.00556 (inactive)	18.5% (inactive)	30.7% (inactive)
Cc1ccc2oc(C(=O)Nc3c(C)n(C)n(-c4ccccc4)c3=O)c(C)c2c1	776	-5% (inactive)	-1.5% (inactive)	109%	-37.6% (inactive)	108%	-0.616 (inactive)	-2.7e-05 (inactive)	0.00692 (inactive)	-5.27% (inactive)	7.35% (inactive)
OC(CN1CCN(c2ccccn2)CC1)Cn1c2ccccc2c2ccccc21 (stereo not drawn)	386	5.1% (inactive)	7.2% (inactive)	104%	-14.4% (inactive)	107%	-0.472 (inactive)	5.1e-05 (inactive)	0.00493 (inactive)	1.54% (inactive)	21.8% (inactive)
COc1cccc(C2=Nn3c(nnc3-c3ccccc3O)SC2)c1	436	3.4% (inactive)	2.3% (inactive)	99.4%	25.3% (inactive)	86.4%	-0.312 (inactive)	2.8e-05 (inactive)	0.00345 (inactive)	6.36% (inactive)	19.2% (inactive)
COc1ccccc1Nc1nc2ccccc2[nH]1	654	4.7% (inactive)	4.6% (inactive)	94.6%	-12.4% (inactive)	96.8%	-0.427 (inactive)	-3.7e-06 (inactive)	0.00559 (inactive)	-19.5% (inactive)	-54.9% (inactive)
Cc1nnc(SCC(=O)N2CCC(C(=O)Nc3nccs3)CC2)n1Cc1ccccc1	405	6.1% (inactive)	8.5% (inactive)	104%	10.2% (inactive)	100%	-0.604 (inactive)	-4.4e-05 (inactive)	0.00447 (inactive)	18.3% (inactive)	17% (inactive)
Cc1nn(-c2ccc(Cl)cc2)c2sc(C(=O)N3CCN(c4ccccn4)CC3)cc12	571	-3.6% (inactive)	1.7% (inactive)	95.6%	42.5% (inactive)	108%	-0.612 (inactive)	-2.4e-05 (inactive)	0.011 (active)	9.58% (inactive)	-7.18% (inactive)
COc1ccccc1NC(=O)Cc1noc(CSc2cc(C)c3ccccc3n2)n1	572	-12.8% (inactive)	25.7% (inactive)	81.6%	-160% (inactive)	95.9%	-0.337 (inactive)	-5.3e-05 (inactive)	0.00168 (inactive)	6.32% (inactive)	-8.68% (inactive)
O=C1c2ccccc2CN1CCNS(=O)(=O)c1ccc(Cl)cc1	414	-1% (inactive)	-2.3% (inactive)	101%	-1.7% (inactive)	97%	-0.389 (inactive)	-7.9e-06 (inactive)	0.00712 (inactive)	14.1% (inactive)	25.9% (inactive)
